This is part of a sample that, as a whole, favours compounds with a hit. Of some 79,000 tested, about 15% had one in any assay. Rule as the data show it: active = growth inhibition above about 70%; inactive = the rest.
Columns and labels:
[1] = NCI Yeast Anticancer Drug Screen. Data for the rad52 strain (AID 147);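 also: 0% = growth of vehicle-treated control cultures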; settings: S. cerevisiae rad52 mutant growth inhibition, hits give high values
Summary of the method: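 Compounds are applied to a genetically defined yeast strain lacking normal DNA damage repair, and inhibition of growth is expressed relative to cultures given vehicle only.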

[2] = NCI Yeast Anticancer Drug Screen. Data for the wt1 strain (AID 149);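 also: 0% = growth of vehicle-treated wt1 cultures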; settings: S. cerevisiae wt1 strain (SPY 50644) growth inhibition, hits give high values
Summary of the method: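 wt1 strain grown with compound or vehicle; inhibition taken from the growth difference.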

[3] = NCI Yeast Anticancer Drug Screen. Data for the rad50EPP+ strain (AID 151);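 also: 0% = growth of vehicle-treated control cultures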; settings: S. cerevisiae rad50 mutant strain, hits give high values
Summary of the method: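 Compounds were applied to the rad50EPP+ yeast strain, which bears a defined DNA repair alteration, and growth inhibition was determined relative to vehicle-treated cultures.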

[4] = NCI Yeast Anticancer Drug Screen. Data for the mgt1 strain (AID 153); settings: S. cerevisiae mgt1 mutant growth inhibition, hits give high values
Summary of the method: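 Strain: mgt1 yeast, one of a set carrying defined DNA damage repair or cell cycle control alterations. Compound-treated growth compared with vehicle.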

[5] = NCI Yeast Anticancer Drug Screen. Data for the rad50 strain (AID 155);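 also: 0% = growth of vehicle-only cultures of the same strain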; settings: S. cerevisiae rad50 strain growth inhibition, hits give high values
Summary of the method: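 DNA repair mutant yeast, compound exposure, growth read-out; inhibition is taken relative to vehicle.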

[6] = NCI Yeast Anticancer Drug Screen. Data for the mec2-1 strain (AID 157); settings: S. cerevisiae mec2-1 strain, hits give high values
Summary of the method: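 Strain: mec2-1 (DNA repair/cell cycle alteration). Compound exposure, then growth measured; inhibition expressed relative to vehicle.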

[7] = NCI Yeast Anticancer Drug Screen. Data for the rad14 strain (AID 159);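 also: 0% = growth of vehicle-treated control cultures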; settings: S. cerevisiae rad14 strain growth inhibition, hits give high values
Summary of the method: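 DNA repair-defective yeast, compound-exposed; % growth inhibition derived by comparison with vehicle-treated controls.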

[8] = NCI Yeast Anticancer Drug Screen. Data for the sgs1 mgt1 strain (AID 161);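 also: 0% = growth of cultures given vehicle only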; settings: S. cerevisiae sgs1 mgt1 strain, hits give high values
Summary of the method: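 Mutant yeast exposed to compound; growth scored against vehicle-only wells.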

[9] = NCI Yeast Anticancer Drug Screen. Data for the CLN2oe strain (AID 163);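 also: 0% = growth of vehicle-only control cultures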; settings: S. cerevisiae CLN2oe strain, hits give high values
Summary of the method: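 Growth of a genetically modified yeast strain is measured after compound exposure and compared with cultures given vehicle alone.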

[10] = NCI Yeast Anticancer Drug Screen. Data for the cln2 rad14 strain (AID 165);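 also: 0% = growth equal to vehicle treated cultures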; settings: S. cerevisiae cln2 rad14 strain, hits give high values
Summary of the method: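 Compounds are applied to the cln2 rad14 yeast strain, and growth is then compared with that of vehicle-treated cultures to give inhibition.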

[11] = NCI Yeast Anticancer Drug Screen. Data for the bub3 strain (AID 167); settings: S. cerevisiae bub3 mutant strain, hits give high values
Summary of the method: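 In this screen, a yeast mutant lacking normal mitotic checkpoint function is challenged with compound. Relative growth versus vehicle gives the inhibition value.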

[12] = NCI Yeast Anticancer Drug Screen. Data for the wt2 strain (AID 169);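 also: 0% = growth of vehicle-treated yeast cultures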; settings: S. cerevisiae wt2 strain growth inhibition, hits give high values
Summary of the method: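 This strain belongs to a panel of yeast strains with defined genetic alterations in DNA damage repair or cell cycle control. Compounds are applied, and growth inhibition is measured against vehicle-treated cultures.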

[13] = NCI Yeast Anticancer Drug Screen. Data for the mlh1 strain (AID 171);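 also: 0% = growth of vehicle-treated control cultures of the same strain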; settings: S. cerevisiae mlh1 strain growth inhibition, hits give high values
Summary of the method: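 Growth of the mutant yeast strain after compound exposure, expressed as inhibition relative to vehicle-only controls.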

[14] = NCI Yeast Anticancer Drug Screen. Data for the sgs1 strain (AID 173);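 also: 0% = growth of vehicle-only control cultures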; settings: S. cerevisiae sgs1 mutant, hits give high values
Summary of the method: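 Growth of a yeast strain bearing a defined genetic alteration is measured after compound treatment. Inhibition is expressed relative to vehicle-only controls.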

[15] = NCI Yeast Anticancer Drug Screen. Data for the mlh1 rad18 strain (AID 175); settings: S. cerevisiae mlh1 rad18 strain growth inhibition, hits give high values
Summary of the method: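 Read-out is yeast growth inhibition, calculated against vehicle-only controls. The compound was applied to a strain engineered with DNA damage repair alterations.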

[16] = NCI Yeast Anticancer Drug Screen. Data for the rad18 strain (AID 177); settings: S. cerevisiae rad18 mutant growth inhibition, hits give high values
Summary of the method: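 Growth of the mutant yeast strain after compound exposure, normalised to vehicle-only cultures.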

[17] = at 5.0 µM (retest, dose inferred, filed as 0.5)
[18] = at 50.0 µM (retest, dose inferred, filed as 5.0)

Measured: growth inhibition

CC(C)OC(=O)Oc1ccccc1OC(=O)OC(C)C
inactive: [1]; at 1.2 µM -3% | [1]; at 3.7 µM -3% | [1]; at 11.0 µM 1% | [1]; at 33.0 µM 2% | [1]; at 100.0 µM -3% | [2]; at 1.2 µM -2% | [2]; at 3.7 µM -3% | [2]; at 11.0 µM -1% | [2]; at 33.0 µM -3% | [2]; at 100.0 µM -2% | [3]; at 1.2 µM -1% | [3]; at 3.7 µM 2% | [3]; at 11.0 µM 2% | [3]; at 33.0 µM -1% | [3]; at 100.0 µM 2% | [4]; at 1.2 µM 2% | [4]; at 3.7 µM 3% | [4]; at 11.0 µM 3% | [4]; at 33.0 µM 2% | [4]; at 100.0 µM 4% | [5]; at 1.2 µM -5% | [5]; at 3.7 µM -3% | [5]; [17] 1% | [5]; at 11.0 µM -2% | [5]; at 33.0 µM -1% | [5]; [18] 3% | [5]; at 50.0 µM 39.3% | [5]; at 100.0 µM -1% | [6]; at 1.2 µM 0% | [6]; at 3.7 µM -1% | [6]; [17] -15% | [6]; at 11.0 µM 0% | [6]; at 33.0 µM 0% | [6]; [18] -5% | [6]; at 50.0 µM 20.9% | [6]; at 100.0 µM -1% | [7]; at 1.2 µM -6% | [7]; at 3.7 µM -4% | [7]; at 11.0 µM -3% | [7]; at 33.0 µM 0% | [7]; at 100.0 µM 0% | [8]; [17] -2% | [8]; [18] -6% | [8]; at 50.0 µM 1.8% | [9]; at 1.2 µM 2% | [9]; at 3.7 µM 4% | [9]; at 11.0 µM 3% | [9]; at 33.0 µM 1% | [9]; at 100.0 µM 4% | [10]; [17] 26% | [10]; [18] 55% | [10]; at 50.0 µM 23.2% | [11]; at 1.2 µM 0% | [11]; at 3.7 µM 0% | [11]; [17] 15% | [11]; at 11.0 µM 4% | [11]; at 33.0 µM 7% | [11]; [18] 8% | [11]; at 50.0 µM 15.7% | [11]; at 100.0 µM 9% | [12]; at 1.2 µM -3% | [12]; at 3.7 µM -2% | [12]; at 11.0 µM -2% | [12]; at 33.0 µM -3% | [12]; at 100.0 µM -2% | [13]; at 1.2 µM 0% | [13]; at 3.7 µM 1% | [13]; at 11.0 µM 2% | [13]; at 33.0 µM 3% | [13]; at 100.0 µM 3% | [14]; at 1.2 µM -1% | [14]; at 3.7 µM 0% | [14]; at 11.0 µM 1% | [14]; at 33.0 µM 1% | [14]; at 100.0 µM 2% | [15]; [17] -20% | [15]; [18] -7% | [15]; at 50.0 µM -9.1% | [16]; at 1.2 µM -3% | [16]; at 3.7 µM 1% | [16]; at 11.0 µM 0% | [16]; at 33.0 µM -3% | [16]; at 100.0 µM 0%

From PubChem BioAssay (NCI)
